In PubChem BioAssay AID1477 (National Center for Advancing Translational Sciences (NCATS), 2009):
In all, about 230,000 compounds went through this assay and fewer than 10 were called active. About 3% were inconclusive and are not listed. Calls follow the shape of the dose curve; as a rule, active = well fitted curve in the direction sought with a large enough effect; inconclusive = small, poorly fitted or top-dose-only effect, or effect the other way, or another doubt; inactive = no such curve, though single readings can be large or run the other way. The list is a sample of the results.

Molecular target: Runt-related transcription factor 1 (Homo sapiens) + Core-binding factor subunit beta (Homo sapiens) (UniProt Q01196+Q13951)
Assay: qHTS Assay for Compounds Blocking the Interaction Between CBF-beta and RUNX1 for the Treatment of Acute Myeloid Leukemia; also: % of control where 0% means no effect
Settings: AlphaScreen CBFb-His/RUNX1-biotin binding, biochemical; series mostly up to 59.8 µM; activity, negative = inhibition: at the top concentration
Source text: NIH Chemical Genomics Center [NCGC]
NIH Molecular Libraries Probe Production centers Network [MLPCN]
Assay Submitter (PI): Paul Liu
Core Binding Factor (CBF) abnormalities are associated with 20-25% of all acute myeloid leukemias (AML), of which 5-10% are further sub classified as acute myelomonocytic leukemia with eosinophilia, also known as M4Eo in the FAB classification scheme. This subtype of leukemia is usually associated with chromosome 16 inversion (p13:q22). Chromosome 16 inversion results in formation of the fusion oncogene CBFB-MYH11, which encodes the fusion protein CBF-beta-SMMHC.
It has been hypothesized that the interference of CBF-beta and RUNX1 binding could have therapeutic implications for patients with CBF mediated leukemias. We developed a CBF-beta and RUNX1 binding assay in AlphaScreenTM format and optimized it for high throughput screening to search for inhibitors. The goal of this project is to screen MLPCN's compound collection (MLSMR) for identifying the inhibitors of the interaction between CBF-beta and RUNX1 proteins as research probes. If these probes work well in the animal models, the ultimate goal of this project is to development a new drug treatment for this disease.
This assay can not be used to assess how apparent inhibitors interfere with protein binding, and whether inhibitors specifically bind to either protein. Disruption of this protein-protein interaction, through any mechanism, is the intended target activity.
NCGC Assay Protocol Summary:
Step, Parameter, Description
(1) Reagent, 3 uL CBFb-His/RUNX1-biotin mix incubated together for 20 minutes at room temperature (30 nM each)
(2) Compound or control, 23 nL compound stock solution
(3) Incubation, 15 minutes at Room temperature
(4) Reagent, 1 uL 50 ng each of beads (Nickel beads and streptavidin beads)
(5) Incubation, 90 minutes at Room temperature
(6) Detection, Excitation=365 nm Emission=440 nm, Envision reader in AlphaScreenTM mode
Keywords: MLSMR, MLPCN, NIH Roadmap, qHTS, NCGC, Core binding factor, CBF, CBF-beta, Acute myeloid leukemia

Chain of Runt-related transcription factor 1 (Homo sapiens) + Core-binding factor subunit beta (Homo sapiens) (Q01196 whole entry, looked up): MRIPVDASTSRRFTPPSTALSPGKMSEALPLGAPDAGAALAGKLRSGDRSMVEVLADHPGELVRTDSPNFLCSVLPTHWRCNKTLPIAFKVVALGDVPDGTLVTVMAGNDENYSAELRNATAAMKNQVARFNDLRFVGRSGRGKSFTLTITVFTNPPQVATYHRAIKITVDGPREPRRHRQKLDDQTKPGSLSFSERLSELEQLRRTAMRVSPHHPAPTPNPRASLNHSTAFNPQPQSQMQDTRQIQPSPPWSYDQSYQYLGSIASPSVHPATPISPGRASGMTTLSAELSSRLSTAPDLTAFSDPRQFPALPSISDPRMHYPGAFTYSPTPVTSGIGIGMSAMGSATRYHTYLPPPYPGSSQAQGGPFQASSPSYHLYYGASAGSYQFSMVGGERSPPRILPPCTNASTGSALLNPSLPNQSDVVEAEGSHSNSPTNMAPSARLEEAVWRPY
Chain of Runt-related transcription factor 1 (Homo sapiens) + Core-binding factor subunit beta (Homo sapiens) (Q13951 whole entry, looked up): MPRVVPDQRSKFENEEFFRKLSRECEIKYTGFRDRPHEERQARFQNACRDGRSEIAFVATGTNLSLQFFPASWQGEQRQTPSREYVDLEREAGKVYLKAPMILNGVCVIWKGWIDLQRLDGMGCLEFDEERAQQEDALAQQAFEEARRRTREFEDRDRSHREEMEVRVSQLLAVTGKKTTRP

activity, negative = inhibition, inactive:
CN(C)/C=C(/C(=O)c1ccc(F)cc1)S(=O)(=O)c1ccc(F)cc1 1.81%
COc1ccc(C2c3[nH]c4ccccc4c3CCN2CCCn2cccn2)cc1C (stereo not drawn) -29.3%
S=c1nc(C23CC4CC(CC(C4)C2)C3)nc2sccn12 -0.607%
Cc1ccc(-c2ccc(/C=C(\C#N)C(N)=S)o2)c([N+](=O)[O-])c1 -23.3%
Cc1cccc(N2CCN(C(=O)c3cccc(S(=O)(=O)N4CCc5ccccc5C4)c3)CC2C)c1 (stereo not drawn) -11.3%
CCO[C@@H]1OC(C(=O)NC2CC2)=C[C@H](C)[C@H]1CCCO 12.6%
CCC1(CC)C(=O)C2=C3C1[C@H](C(=O)OC)C=C(C(=O)OC)C[C@H]3[C@H]1C(=O)N(Cc3ccccc3)C(=O)[C@H]1[C@H]2C (stereo partly drawn) -0.944%
CC(=O)OCC(NC(=O)C(Cc1ccccc1)NC(=O)OC(C)(C)C)C1OC(n2ccc(=O)[nH]c2=O)C(OC(C)=O)C1OC(C)=O (stereo not drawn) 2.78%
COc1cc(S(=O)(=O)N2CCOCC2)ccc1NC(=O)COc1ccc(N(C)S(=O)(=O)c2ccc(C)cc2)cc1 -0.159%
CNC(=O)/C(C#N)=C/c1c(F)cccc1Cl -5.52%
CCCCNC(=O)CSc1nc2ccc(NC(=O)CSc3nnc(N)s3)cc2s1 -1.53%
CN(CC(=O)Nc1ccc(F)cc1)CC(=O)Nc1ccc(Cl)c(S(=O)(=O)N2CCOCC2)c1 2.15%
NC(=O)c1ccc(NC(=O)COC(=O)c2c3c(nc4ccccc24)/C(=C\c2ccc4c(c2)OCO4)CCC3)cc1 -4.8%
COc1cc(OC)c2c(C)cc(=O)oc2c1C(CCN1CCCCC1)c1ccc(N(C)C)cc1 (stereo not drawn) -27.7%
Cc1cc(C(=O)NCCc2ccc(Cl)cc2)n(-c2ccccc2)n1 7.58%
Cc1ccc(CNC(=O)C2(C(F)(F)F)C/C(=C\Cc3ccccc3)CCCO2)o1 (stereo not drawn) 3.01%
CCCN1CCC(=O)N(C(CSc2ccc(C)cc2)Cc2ccccc2)CC1 (stereo not drawn) 16.7%
Cn1ncc(N2CCN(S(=O)(=O)c3ccc(Br)cc3)CC2)c(Cl)c1=O 2.59%
CC1(C)OC(C(O)(c2ccccc2)c2ccccc2)C(C(O)(c2ccccc2)c2ccccc2)O1 (stereo not drawn) 6.37% [at 13.1 µM]
CCc1c(C)nc2c(-c3ccccc3)c(C)nn2c1Nc1ccc(NC(C)=O)cc1 16.4%
Cn1ncc2c(NNC(=O)Cc3cccc4ccccc34)ncnc21 -4.15%
O=c1ccn([C@@H]2O[C@H](COP(=O)(O)OP(=O)(O)OP(=O)(O)O)[C@@H](O)[C@H]2O)c(=O)[nH]1 6.66%
CCC/C(C)=N\Nc1nc2c(c(=O)n(C)c(=O)n2C)n1C 6.87%
O=C1CN(Cc2ccccc2)S(=O)(=O)c2ccccc21 -4.13%
CCc1nnc(NC(=O)[C@@H](NC(=O)c2cccc(C)c2)C(C)C)s1 2.27%
O=[N+]([O-])c1ccccc1S(=O)(=O)Nc1cccc2cccnc12 -10.9%
N#Cc1c(C(F)(F)F)cc(-c2cccs2)nc1N1CCCCC1 9.34%
COc1ccc2nc(NC(=O)[C@@H]3CCCN3C(=O)c3cccs3)sc2c1 6.2%
Cc1ccc(OCCCCN2CCCCC2)c(Br)c1 4.27%
C[C@H]1Cc2c(-c3ccccc3)nc3c(c2CO1)CN(C(=O)C1CC1)CC3 -2.96% [at 13.1 µM]
COc1ccc(-c2nc3c(c4c2C[C@H](c2ccccc2)OC4)CN(S(=O)(=O)c2c(C)noc2C)CC3)c(C)c1 2.29% [at 13.1 µM]
CCOC(=O)C1=C(CSc2nnnn2C)N(C)C(=O)NC1c1ccccc1 (stereo not drawn) 3.15%
COc1ccc(SC[C@H](Cc2ccccc2)N2CCN(CCc3ccccc3)CCC2=O)cc1 -4.77%
CON(C)S(=O)(=O)c1ccc2c(c1)NC(=O)C1CCCN21 (stereo not drawn) -0.392%
O=C(NCCc1ccccn1)c1cccnc1Oc1ccc(Cl)cc1 -1.09%
COc1ccc(SCCN2CCN(CC(C)C)CCC2=O)cc1
Cc1ccccc1C(OCCN(C)C)C1CCCCC1 (stereo not drawn) -1.22%
COC(=O)c1ccc(C(NC(=O)OCc2ccccc2)/C(F)=C/[C@@H](C)C(=O)O)cc1 (stereo partly drawn) 5.16%
C[C@@H]1O[C@@H](OC[C@H]2O[C@@H](Oc3cc(O)c4c(c3)O[C@H](c3ccc(O)c(O)c3)CC4=O)[C@H](O)[C@@H](O)[C@@H]2O)[C@H](O)[C@H](O)[C@H]1O 9.48%
COc1ccc(NC(=O)CSc2ncnc3[nH]ncc23)cc1 3.92%
COc1ccc(-c2nc3c(c4c2C[C@H](c2ccccc2)OC4)CN(C(=O)c2cccnc2)CC3)c(C)c1 2.51% [at 13.1 µM]
CC1CCN(C(=S)c2ccc(-c3ccc(Cl)cc3Cl)o2)CC1 -20.9%
O=C(/C=C/c1ccc(OCc2c(F)cccc2Cl)cc1)N1CCOCC1 2%
OCCC(O)CO (stereo not drawn)
COc1ccc2cc(-c3[nH]ncc3CNCCn3nc(C)cc3C)ccc2c1 -0.162%
COC(=O)c1ccc([C@@H](O)[C@H](C)C(=O)CC(=O)OC(C)(C)C)cc1 2.81%
O=C(Nc1cc(C(=O)Nc2ccc(S(=O)(=O)O)cc2)cc(C(=O)Nc2ccc(S(=O)(=O)O)cc2)c1)Nc1cc(C(=O)Nc2ccc(S(=O)(=O)O)cc2)cc(C(=O)Nc2ccc(S(=O)(=O)O)cc2)c1 2.73%
Cc1ccccc1C(CC(=O)c1cccs1)C(C#N)C#N (stereo not drawn) 5.81%
CC[C@H](C)[C@H](NC(=O)[C@@H](N)CCC(=O)O)C(=O)N[C@@H](CC(C)C)C(=O)N[C@@H](CC(=O)O)C(=O)N[C@H](C(=O)N1CCC[C@H]1C(=O)N[C@@H](CO)C(=O)N[C@H](C(=O)O)[C@@H](C)O)C(C)C 6.33%
CCCCOc1ccc(C(=O)N/C(=C/C=C/c2ccccc2)C(=O)N2CCOCC2)cc1 -2.12%
CC(Oc1cccc(NC(=O)c2cccs2)c1)C(=O)c1ccccc1 (stereo not drawn) 8.25%
Cc1cccc(Nc2nc3c(S(=O)(=O)c4ccccc4)nnn3c3ccccc23)c1C 5.47%
CCO[C@@H]1OC(C(N)=O)=C[C@H](c2ccc(Br)cc2)[C@H]1CCCO -3.58%
O=c1c(O)c(-c2ccc(O)cc2)oc2ccccc12 15.3%
N=c1n(CCc2ccccc2)c2ccccc2n1Cc1ccccc1F -3.25%
O=C1CCC(=O)N(O)CCCCCNC(=O)CCC(=O)N(O)CCCCCNC(=O)CCC(=O)N(O)CCCCCN1 -0.792%
CC1CN(c2nc(-c3ccccc3)nnc2-c2ccccc2)CC(C)O1 (stereo not drawn) -2.13%
CCOCCCNCc1ccc(OCc2ccc(F)cc2)c(OC)c1 5.35%
O=C(NCc1ccco1)c1ccc(NS(=O)(=O)c2cccc([N+](=O)[O-])c2)cc1 -3.71%
COc1cc(OC)c2c(c1C(CCN1CCCCC1)c1ccc(N(C)C)cc1)OC(=O)CC2c1ccc(N(C)C)cc1 (stereo not drawn) -23.3%
O=C(NCC1CCCO1)c1ccccc1-c1nc(-c2ccccc2Cl)no1 (stereo not drawn) 7.64%
COc1ccc(CCNC(=O)CSc2nc(-c3ccc(OC)c(OC)c3)ccc2C#N)cc1 -1.06%
COc1ccc(C[C@H](C(=O)O)N2C(=O)c3ccc(C(=O)O)cc3C2=O)cc1 20.6%
O=C(N/N=C/c1ccc(Cl)cc1)c1nc2ccc([N+](=O)[O-])cc2c(=O)[nH]1 -8.86%
COc1ccc(-c2ccc(OC)c(C3C4C=CCC(C)C4C(=O)N3Cc3ccccc3)c2)cc1C (stereo not drawn) 14.2%
O=S(O)S(=O)(=O)O 2.05%
CCN(CC)N=Nc1cccc(NC(C)=O)c1 0.472%
Cc1cc(N(C)C)nc(Cl)n1 24.8%
CN(C)C(=O)c1ccc2c(c1)C1C3CCC(C3)C1C(c1ccccc1)N2 (stereo not drawn) -1.89%
COC(=O)c1c(C)oc(C)c1S(=O)(=O)Nc1ccc(C(C)C)cc1 4.81%
O=C(/C=C/c1ccc2c(c1)OCO2)NCc1cn2cc(Cl)ccc2n1 10.5%
C=CCCC(=O)Nc1nc(C)c(-c2csc(Nc3ccc(Cl)cc3)n2)s1 -6.07%
COc1ccc2[nH]c3c(C)c4cc[n+](C)cc4c(C)c3c2c1 -13.8%
CCCCCCCC1=Cc2ccc(F)cc2C(C(C(=O)OC)C(=O)OC)N1C(=O)OC (stereo not drawn)
CCOC(OCC)OCC 13.3%
Cc1ccc(-c2nnc(-n3nnc4ccccc43)c3ccccc23)cc1 -5.67%
COc1ccc(C2CC(O)(c3ccccc3)Oc3cc(C)cc(C)c32)cc1 (stereo not drawn) 10.1%
CC(=O)Nc1ccc(S(=O)(=O)N2N=NC3C2C2CC4C3(CN(C(=O)OC(C)(C)C)S4(=O)=O)O2)cc1 (stereo not drawn) -0.112%
C=C1CCN(C(CC(C)C)C(=O)NCc2cc(OC)c(OC)c(OC)c2)S(=O)(=O)c2ccccc21 (stereo not drawn) 26.6%
COc1cc(NC(=S)N2CCCC(C)C2)c(OC)cc1Cl (stereo not drawn) 7.75%
COC(=O)CCc1ccccc1S(=O)(=O)N(CCC(=O)OC)Cc1ccccc1 20.5%
OC1CCCN(c2ncnc3c2nnn3Cc2c(F)cccc2Cl)C1 (stereo not drawn) 9.2%
COc1ccc(CN2CCC(=O)c3ccccc3S2(=O)=O)cc1 5.44%
COc1ccc(C2/C=C\CN(Cc3ccco3)C(C)C(=O)N2Cc2ccc(F)cc2)cc1 (stereo not drawn) -1.62%
CCCCc1nn(-c2ccccc2C(F)(F)F)c(=O)n1Cc1ccc(-c2ccccc2S(=O)(=O)NC(=O)c2sccc2C)cc1 3.51%
O=c1[nH]nc(SCCS(=O)(=O)c2ccc(F)cc2)n1-c1ccccc1C(F)(F)F 6.84%
O=C(O)c1ccc(NS(=O)(=O)c2ccc3c(c2)C(=O)c2cc(S(=O)(=O)Nc4ccc(C(=O)O)cc4)ccc2-3)cc1 -4.76%
COc1ccc(N)c(OC)c1 7.36% [at 21.7 µM]
COc1ccc(NC(=O)C2C3C=CC(C3)C2C(=O)NCc2ccccn2)c(OC)c1 (stereo not drawn) -0.254%
COc1cccc(OC)c1C(=O)NC(=S)Nc1ccc(N2CCOCC2)c(Cl)c1 -15.9%
Cn1c(=O)c2c(-c3cccc(Br)c3)c(C#N)c(N)nc2n(C)c1=O 7.33%
O=C(NCC1CC1)C1(C(F)(F)F)C/C(=C\CCO)CCCO1 (stereo not drawn) -8.25%
CCN(CC)/[N+]([O-])=N/Oc1cc(O/[N+]([O-])=N/N2CCCC2CO)c([N+](=O)[O-])cc1[N+](=O)[O-] (stereo not drawn) 10.8%
